Screening data as filed in PubChem.
Compounds with a hit are over-represented: about 15% of the library has one in this group of screens.
HCMV antiviral: human cytomegalovirus inhibition | HFF cells, HCMV-luciferase reporter, 72 h; stronger effect = lower value | activity change, negative = inhibition, % at 57.5 µM | 4.5% of 410,000 active | AID 1259415; in the data active = activity change below about -60%; inconclusive = no clear call, values can overlap the other calls; inactive = above about -39%; note: % is set by controls: 0 for no effect and ±100 for the full control effect
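Two compound doses tested in HFFs infected with HCMV-luciferase, MOI 1 PFU/cell, 72 h at 37C. Lysate luminescence read with OneGlo; data normalized against buffer-only and 10uM Salinomycin inhibitor controls.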
HCV inhibitor: HCV inhibition | 3.4% of 340,000 active | AID 651820 | Potency, µM (doses to about 41.8 µM), for the others: at the top dose activity change, negative = inhibition, most hits filed as inhibitors | Huh7.5.1 HCVcc-Cre infection, luciferase reporter, 44 h; note: potency is the fitted concentration of half-maximal effect; % is set by controls: 0 for no effect and ±100 for the full control effect
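Cells (1,000/well) were plated 4 h before compound, then infected with HCVcc-Cre virus (~0.5 moi). After 44 h further culture, infection was read as luciferase luminescence following a 15 min substrate incubation at room temperature.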
Pf growth 48h: P. falciparum growth inhibition at 48 hours (one generation); AID 504832; P. falciparum luciferase growth in erythrocytes, 48 h; Potency, µM (top dose mostly 28.7 µM), without a hit: at the top dose activity change, negative = inhibition, usual class: inhibitors; 5.9% of 310,000 active; note: potency is the fitted concentration of half-maximal effect; % is set by controls: 0 for no effect and ±100 for the full control effect
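Here the parasites carry a stable luciferase gene and grow inside erythrocytes in Albumax-based RPMI medium with compound for one erythrocytic cycle. Activity is scored as loss of luminescent signal.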
SARS PLP yeast: blocks SARS-CoV papain-like protease in a yeast assay. 0.19% of 330,000 active. AID 485353. S. cerevisiae expressing SARS-CoV PLpro, growth rescue. Potency, µM (top dose mostly 32.9 µM), without a hit: at the highest dose activity, positive = growth rescue, hits mostly activators; calls by dose curve; note: potency is the fitted concentration of half-maximal effect; 0% is about no effect; nearly all actives have a fitted effect of over 55% in size
Pf growth 96h: P. falciparum growth inhibition at 96 hours | Potency, µM (highest dose often 28.7 µM), inactives show at the top dose activity change, negative = inhibition, actives largely listed as inhibitors | P. falciparum luciferase reporter growth, 96 h | 6.9% of 320,000 active; note: potency is the fitted concentration of half-maximal effect; % is set by controls: 0 for no effect and ±100 for the full control effect
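Erythrocytes infected with luciferase-expressing P. falciparum were dispensed at 2% hematocrit and 0.05% parasitemia (final), then incubated with compounds 96 hours at 37 C in 5% CO2. Luminescence after detection reagent addition reported growth.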
Sm TGR inh: S. mansoni TGR enzyme inhibition; Q962Y6; purified TGR, DTNB reduction, TNB absorbance 405 nm; Potency, µM (series often up to 114 µM), for the others: at the top dose activity change, negative = inhibition, usual class: inhibitors; 3% of 360,000 active; AID 485364; note: potency is the fitted concentration of half-maximal effect; % is set by controls: 0 for no effect and ±100 for the full control effect; nearly all actives have a fitted effect of over 60% in size
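Kinetic colorimetric format: TGR-catalysed, NADPH-driven DTNB reduction monitored via TNB absorbance. Enzyme dispensed at 20 nM; compound exposure 15 min at room temperature before reaction start.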
* marks the source's active call; other numbers are inactive results; ? = inconclusive; / = not tested or not shown; [ ] = remark or other dose. Unless noted, calls come from the whole dose curve; as a rule, active = well fitted curve in the direction sought with a large enough effect; inconclusive = small, poorly fitted or top-dose-only effect, or another doubt; inactive = no such curve, though single readings can be large; an effect the other way counts as inactive or inconclusive.

SMILES	HCMV antiviral	HCV inhibitor	Pf growth 48h	SARS PLP yeast	Pf growth 96h	Sm TGR inh
CCOCCCNC(=O)c1cc2c(=O)[nH]c3ccccc3c2s1	-9	-16%	?	-1%	0%	9%
CCN1CCc2nc(SCC(=O)Nc3ccc(OC)cc3)c(C#N)cc2C1	17	?	-2%	2%	0%	-15%
Cc1ccc2oc(C(=O)N3CCC(C(N)=O)(N4CCCCC4)CC3)c(C)c2c1	-21	12%	?	1%	-4%	0%
Cc1cccc(-n2c(SCc3ccc([N+](=O)[O-])cc3)nnc2-c2c[nH]c3ccccc23)c1	?	-6%	?	0%	?	/
Cc1ccc(S(=O)(=O)N(CC(=O)N2CCCCCC2)c2ccccc2F)cc1	-62*	11%	-23%	-1%	?	8%
CN(C)c1ccc(/C=C/c2ccc3c4ccccc4ccc3[n+]2-c2ccccc2)cc1	-99*	1µM*	8.3µM*	-17%	?	?
CCCNC(=O)C1(CC2CC(c3ccccc3)=NO2)CCN(C(=O)c2ccccc2)CC1 (stereo unspecified)	20	5%	12µM*	-1%	?	-9%
COc1ccc(NC(=O)NCc2ccccc2F)cc1OC	-9	-8%	6%	-1%	10µM*	-10%[57.1 µM]
C[C@]12CCC3C(CC[C@H]4C[C@@H](O)CC[C@]34C)[C@H]1C=CC2=O (stereo partly specified)	0	-11%	/	-2%	/	/
CCc1nc(SCC(=O)c2ccccc2)c2ccccc2n1	-35	?	?	-1%	?	45µM*
CCN(CC)S(=O)(=O)c1ccc(C(=O)N2CC(=O)Nc3ccc(F)cc3C2c2ccccc2)cc1 (stereo unspecified)	-10	/	/	/	/	1%
O=C(Nc1nc2ccccc2n1CCN1CCCCC1)c1ccco1	26	-9%	3%	-2%	?	0%
Cc1c(C(=O)NC(C)c2ccccc2)sc2ncnc(N(C)C3CCCCC3)c12 (stereo unspecified)	-23	/	/	/	/	12%
O=C(c1ccc2c3c(cccc13)CC2)C1CCCN(Cc2cccnc2)C1 (stereo unspecified)	-14	22µM*	1.7µM*	-1%	?	-21%
O=C(CSc1nnc(-c2ccncc2)n1Cc1ccco1)Nc1nc(-c2ccccc2)cs1	-5	10µM*	/	9%	24%	?
Cc1cccc(OCC(=O)NCc2ccccc2)c1	16	18%	24%	-1%	9.3µM*	-3%
Oc1ccc(-c2nc3ncccn3c2Nc2ccc3c(c2)OCO3)cc1	17	6%	?	3%	-1%	-22%
O=C(CSc1nnc2c(n1)[nH]c1ccccc12)Nc1ccc(N2CCOCC2)cc1	-5	?	-23%	-1%	-7%	-17%
CC1(C)Cc2ccccc2C(c2cc3ccccc3oc2=O)=N1	-70*	-11%	8.3µM*	13%	?	-27%
CCOC(=O)N1CCC(NC(=O)C2CCCN(Cc3nc(-c4cccc(Cl)c4)oc3C)C2)CC1 (stereo unspecified)	-67*	5.6µM*	/	-5%	?	-6%
Cc1ccc(S(=O)(=O)N2CCCc3cc(NC(=O)c4ccc(C(C)(C)C)cc4)ccc32)cc1	23	/	/	/	/	6%
COc1cc(C(=O)N/N=C/c2ccc3c(c2)c2ccccc2n3C)ccc1O	-14	?	4.7µM*	0%	9.3µM*	0%
COc1ccc2nc(N3C(=O)CNC3=S)sc2c1	-69*	16%	15%	-2%	?	2%
O=C1NC[C@@H](CCCCN2C[C@H](Cc3ccc(O)cc3)N(CC3CCCCC3)C(=O)C2=O)N(CC2CCCCC2)C1=O	-15	/	/	/	/	/
O=c1cc(-c2ccccc2Br)[nH]c2ccccc12	-90*	/	/	/	/	/
